Several values for one entry are separate records, joined by “and”; a condition that tells them apart may be missing. Equal values may be shown once. Activity calls are given as the source filed them.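 How the source made its calls: active means inhibition at or above 50% relative to wild type and mutant plate controls; inactive means inhibition below 50%.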
assay: loss of swimming-algae plug formation – whole organism, Chlamydomonas reinhardtii, WT vs cilia-less mutant, absorbance, 96-well, primary screen (AID 463189); conditions: Chlamydomonas reinhardtii gravitaxis, OD600 absorbance, 2 days; at 10 µM; hits give high values;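 further: 0% = wild type cc124 cells in DMSO and 100% = ciliumless bld1 mutant cells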

Row | Structure (SMILES) | inhibition
1 | NC(C(=O)N[C@@H]1C(=O)N2C(C(=O)O)=C(Cl)CS[C@H]12)c1ccccc1 (stereo not given in full) | 7.28% (inactive)
2 | O=C1c2c(O)ccc(O)c2C(=O)c2c(NCCNCCO)ccc(NCCNCCO)c21 | 28.8% (inactive)
3 | O=C1Nc2ccc(I)cc2/C1=C/c1cc(Br)c(O)c(Br)c1 | -6.77% (inactive)
4 | CCN1CCCC1CNC(=O)c1cc(S(N)(=O)=O)ccc1OC (stereo not given) | 2.91% (inactive)
5 | COc1ccc(CCNC[C@@H](O)c2ccc(O)cc2)cc1OC | -0.226% (inactive)
6 | CCCCCC(O)c1cccc(OCc2ccc3ccccc3n2)c1 (stereo not given) | 3.99% (inactive)
7 | C[N+](C)(C)CCCCCC[N+](C)(C)C | 5.27% (inactive) and -2.94% (inactive)
8 | O=Nc1c(-c2c(O)[nH]c3ccccc23)[nH]c2ccccc12 | 1.78% (inactive)
9 | COc1nc(C)nc(Cl)c1NC1=NCCN1 | 1.2% (inactive)
10 | COc1ccc2[nH]c(I)c(CCNC(C)=O)c2c1 | -0.69% (inactive)
11 | CC(=O)SC1CC2=CC(=O)CC[C@]2(C)C2CC[C@@]3(C)C(CC[C@@]34CCC(=O)O4)C12 (stereo not given in full) | 3.21% (inactive)
12 | COc1cc2c(cc1O)CC[C@@H]1[C@@H]2CC[C@]2(C)[C@@H](O)CC[C@@H]12 | -5.37% (inactive)
13 | CC[C@@H]1Cc2cc(O)ccc2C2=C1c1ccc(O)cc1C[C@H]2CC | 0.094% (inactive)
14 | CCN1/C(=C/C(C)=O)Sc2ccc(OC)cc21 | 9.38% (inactive)
15 | CN1C2CCC1CC(NC(=O)c1nn(C)c3ccccc13)C2 (stereo not given) | 10.7% (inactive)
16 | O=C1c2ccccc2-c2n[nH]c3cccc1c23 | 34.8% (inactive)
17 | CC(C)NC[C@@H](O)c1ccc(O)c(O)c1 | 3.12% (inactive)
18 | CC12C(=O)OC(=O)C1(C)C1CCC2O1 (stereo not given) | -3.97% (inactive)
19 | CCCCCCCCCCCCCCCCOCC(COCC(F)(F)F)OP(=O)(O)OCO (stereo not given) | 6.55% (inactive)
20 | CCCC[C@@]1(C2CCCC2)Cc2cc(OCC(=O)O)c(Cl)c(Cl)c2C1=O | 4.57% (inactive)

Row | Structure (SMILES) | inhibition
21 | CCN1CCC[C@H]1CNC(=O)c1c(O)c(Cl)cc(Cl)c1OC | 0.286% (inactive)
22 | CCCCCCCCCCCCCCSCC(=O)O | 7.96% (inactive)
23 | CC1=C(C(=O)O)N2C(=O)[C@@H](NC(=O)C(N)c3ccccc3)[C@H]2SC1 (stereo not given in full) | -0.964% (inactive)
24 | NC(N)=NCCC[C@H](N)C(=O)O | -8.92% (inactive)
25 | CC[N+](CC)(CC)CC(=O)Nc1c(C)cccc1C | 6.77% (inactive)
26 | FC(F)(F)c1cc(CO[C@H]2CCCN[C@H]2c2ccccc2)cc(C(F)(F)F)c1 | 14.5% (inactive)
27 | O=c1onc2cnc3ccccc3n12 | 3.46% (inactive)
28 | O=C(O)C1=CCCN(CCON=C(c2ccccc2)c2ccccc2)C1 | -1.19% (inactive)
29 | O=c1c2ccccc2nc2n1CCc1c-2[nH]c2ccccc12 | 2.73% (inactive)
30 | O=C(O)c1ccccc1Nc1cccc(OCc2ccc3ccccc3n2)c1 | 8.8% (inactive)
31 | C[N+](C)(C)CC=O | 5.9% (inactive)
32 | O=C(O)Cc1c[nH]c2ccc(O)cc12 | -4.32% (inactive)
33 | CCCNC(C)C(=O)Nc1ccccc1C (stereo not given) | 6.52% (inactive)
34 | CCCN(CCC)CCc1cccc2c1CC(=O)N2 | 4.03% (inactive)
35 | Cn1cc(C(=O)OCC2CCN(CCNS(C)(=O)=O)CC2)c2ccccc21 | 6.02% (inactive)
36 | CCCCCCCCCCCCCCCCCC(=O)NCC(COP(=O)([O-])OCC[N+](C)(C)C)OCC (stereo not given) | 9.71% (inactive)
37 | COc1ccccc1N1CCN(CCN(C(=O)C2CCCCC2)c2ccccn2)CC1 | 9.85% (inactive)
38 | CNC(=O)[C@H]1O[C@@H](n2cnc3c(NCc4ccc(N)cc4)ncnc32)C(O)[C@H]1O (stereo not given in full) | -1.61% (inactive)
39 | COC(=O)C1=C(C)NC(C)=C([N+](=O)[O-])C1c1ccccc1C(F)(F)F (stereo not given) | 5.83% (inactive)
40 | CC(C)(C)NCC(O)COc1cccc2[nH]c(=O)[nH]c12 (stereo not given) | 3.61% (inactive)

Source: PubChem BioAssay
